Assay outcomes (PubChem)
Compounds with a hit are over-represented: about 5.4% of the library has one in this group of screens.
Gal4-VP16 FLuc – inhibits Gal4-VP16 luciferase reporter, ROR gamma counter-screen. actives 3.5% (n = 310,000). Potency, µM (titrated, usually from 53.6 µM), for the others: at the top dose activity, negative = inhibition, hits mostly inhibitors. Drosophila S2 Gal4-VP16 UAS-luciferase, luminescence, 20 h. AID 2546;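 further: Gal4-VP16 expression switched on by copper sulfate through the metallothionein promoter; potency means the concentration at half of the fitted maximal effect; on the % scale 0 is the no-effect control and ±100 the full control effect; nearly all actives have a fitted effect of over 50% in size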
CtBP-E1A blk – CtBP/E1A binding inhibition. AID 651724. AlphaScreen GST-E1A/His-CtBP binding, 1536-well; stronger effect = lower value. activity change, % (concentration not given with the values). actives 0.49% (n = 340,000); in the data active means activity change below about -65%; inconclusive means mostly about -30% to -63%; further: on the % scale 0 is the no-effect control and ±100 the full control effect
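In 5 uL wells, 23 nL compound meets equimolar GST-E1A and His-CtBP (5X stock 125 nM each) for 2 h, 37 °C. Beads (5X, 50 ug/mL) then 1 h, 37 °C, dark.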
Six1-Eya2 inh – blocks human Six1 binding to Eya2; AlphaScreen GST-Six1/His-Eya2 binding, biochemical; stronger effect = lower value; AID 651725; Q15475+O00167; actives 0.56% (n = 360,000); activity change, % (test concentration not listed); in the data active means activity change below about -65%; inconclusive means mostly about -30% to -63%; further: on the % scale 0 is the no-effect control and ±100 the full control effect
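Homogeneous AlphaScreen proximity assay pairing GST-Six1 with His-tagged Eya2 (added as 5X mix: 250 nM and 500 nM) in 50 mM Tris pH 8.0, 300 mM NaCl, 1 mM TCEP. Glutathione donor and nickel acceptor beads; 1 h, 37 °C, dark.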
RORgamma inh – ROR gamma (mouse) transcription inhibition. Drosophila S2 Gal4-RORgamma UAS-luciferase reporter, 20 h. Potency, µM (titrated, usually from 53.6 µM), for inactives: at the highest dose activity change, negative = inhibition, actives largely listed as inhibitors. actives 5.4% (n = 310,000). AID 2551; further: potency means the concentration at half of the fitted maximal effect; on the % scale 0 is the no-effect control and ±100 the full control effect; nearly all actives have a fitted effect of over 60% in size
Target sequence (P51450 whole entry, looked up, the tested form may be a part): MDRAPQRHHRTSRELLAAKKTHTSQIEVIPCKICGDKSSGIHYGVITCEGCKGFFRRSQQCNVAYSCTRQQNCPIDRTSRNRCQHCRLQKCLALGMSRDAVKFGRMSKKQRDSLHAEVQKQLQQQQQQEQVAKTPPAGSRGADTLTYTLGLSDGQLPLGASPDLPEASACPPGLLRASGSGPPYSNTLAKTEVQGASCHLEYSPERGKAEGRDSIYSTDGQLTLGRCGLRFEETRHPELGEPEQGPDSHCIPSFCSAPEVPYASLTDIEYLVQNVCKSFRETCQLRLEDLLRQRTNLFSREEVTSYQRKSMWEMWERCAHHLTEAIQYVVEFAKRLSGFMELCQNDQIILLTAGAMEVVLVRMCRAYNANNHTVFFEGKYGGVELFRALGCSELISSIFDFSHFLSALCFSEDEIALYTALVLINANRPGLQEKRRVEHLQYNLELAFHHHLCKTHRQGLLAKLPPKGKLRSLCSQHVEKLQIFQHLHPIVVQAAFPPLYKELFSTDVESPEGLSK
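Stable Schneider cell line, Gal4 DNA-binding domain fused to ROR gamma, UAS-luciferase. Cmpd 1 hr RT → CuSO4 700 uM final → 20 hr RT → luciferase reagent 10 min → luminescence.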
p53 reactivator – re-activators of mutant p53; H1299 p53-A138V BP100-luciferase reporter, luminescence, 24 h; Potency, µM (series often up to 92.2 µM), for the others: top-dose activity change, positive = activation, actives largely listed as activators; actives 0.063% (n = 320,000); further: potency means the concentration at half of the fitted maximal effect; % of control where 0% means no effect; nearly all actives have a fitted effect of over 45% in size
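H1299 (p53-null), stable ts p53-A138V + BP100-Luc; 1000 cells/well, Opti-MEM/10% FBS; cpd 4 pt, 1:5; 24 h, 37 deg C, 5% CO2; detection reagent 10 min RT; luminescence.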
The depositor's hits bear a star; ? = inconclusive; / = not tested or not shown; [ ] = another dose, or the depositor's remark. Unless noted, the call rests on the fitted dose curve; in most records, active means well fitted curve in the direction sought with a large enough effect; inconclusive means small, poorly fitted or top-dose-only effect, or another doubt; inactive means no such curve, though single readings can be large; an effect the other way counts as inactive or inconclusive.

SMILES	Gal4-VP16 FLuc	CtBP-E1A blk	Six1-Eya2 inh	RORgamma inh	p53 reactivator
CCOc1ccccc1NC(=S)NC(=O)C1CC1	0.71µM*	5	-1	?	-9%
Fc1ccc(CNC(=S)NCc2ccc(F)cc2)cc1	?	-3	4	11µM*	-4%
COc1ccc(NC(=S)N2CCN(Cc3ccccc3)CC2)cc1	16%[10 µM]	0	-2	11µM*	4%
S=C(NC12CC3CC(CC(C3)C1)C2)N1CCCC1	?	2	3	14µM*	-2%
COc1ccc(-c2csc(NC(=S)NC(=O)/C=C/c3ccc(C(C)C)cc3)n2)cc1OC	7.9µM*	3	-3	4µM*	5%
CCC[C@H]1CN(c2ccc(Br)cc2)C(=O)[C@@H]1CC(=O)Nc1ccc(OC)cc1	/	3	-3	/	/
O=C(N/N=C/c1cc([N+](=O)[O-])ccc1O)C12CC3CC(CC(C3)C1)C2	0.71µM*	-9	-5	?	-4%
COc1ccccc1NC(=S)NC1CC2CCC1C2 (configuration not stated)	16µM*	-16	-6	2.2µM*	2%
COc1cc2[nH]c(=S)nc(Nc3ccc(NC(C)=O)cc3)c2cc1OC	-1%	-90*	-88*	-12%	-4%
CCCCC(C)/C=C(C)/C=C(\C)C(=O)NC1=CC(O)(/C=C/C=C/C=C/C(=O)NC2=C(O)CCC2=O)C2OC2C1=O (configuration not stated)	1.3µM*	/	/	0.56µM*	/
COc1ccc2c(CC(=O)OCC(=O)N(C)c3c(N)n(Cc4ccccc4)c(=O)[nH]c3=O)coc2c1	/	-18	1	/	/
CN(C)/C=N/C(=S)Nc1ccc(Cl)c(Cl)c1	3.2µM*	5	13	1.8µM*	19%
CN(C(=O)COC(=O)c1nc(Cl)ccc1Cl)c1ccccc1	-6%	7	0	29%	-6%
CCOc1ccc2c(c1)nc(SCC(=O)c1ccc(Br)s1)n2C	?	-12	-1	14µM*	-1%
COc1cc2[nH]c(=S)n(N(C(C)=O)C(C)=O)c(=O)c2cc1OC	2%	6	-1	15%	19%
CC(=O)Nc1nc(NC(=O)C(Cl)(Cl)Cl)n(-c2ccccc2)n1	13µM*	4	-29	7.1µM*	-1%
CNc1ccccc1C(C)(C)c1cc(-c2cccc(Br)c2)no1	16µM*	-4	-1	?	-1%
O=C(O)C/C(=C\c1cc2c(cc1Br)OCO2)c1nc2ccccc2s1	7%	-21	-22	-10%	5%
O=[N+]([O-])c1cccnc1N/N=C/c1ccccc1O	-4%	-23	-4	-26%	9%
CCn1cc(/C=C(\NC(=O)c2ccc(OC)c(OC)c2)C(=O)NCCCN2CCOCC2)c2ccccc21	2%	/	-30	-17%	9%
O=C1C(Cc2ccccc2)S/C(=N/N=C/c2ccco2)N1c1ccccc1 (configuration not stated)	-22%	2	-3	-11%	-3%
O=C(NCc1csc(-c2ccccc2)n1)c1cc(F)cc2c1OCOC2	1%	-4	-1	44%	13%
C=CCNC(=O)c1ccccc1NC(=O)c1ccccc1	-5%	1	3	18%	-3%
O=C(NC1CC1)c1sc2ccccc2c1Cl	6%	6	2	-4%	11%
O=C(/C=C/C(=O)N1CCc2ccccc2C1)N1CCc2ccccc2C1	20µM*	/	6	?	-5%
SMILES	Gal4-VP16 FLuc	CtBP-E1A blk	Six1-Eya2 inh	RORgamma inh	p53 reactivator
O=C1NCCN(Cc2ccc(-c3ccccc3)cc2)C1CC(=O)N1CCN(CCO)CC1 (configuration not stated)	-14%	4	3	4%	-1%
Cc1noc(C)c1-c1ccc2ncnc(NCc3cccc(C(F)(F)F)c3)c2c1	13µM*	/	/	-16%	/
c1cc2c(cc1C1CCCCC1)c1c3n2CCN=C3CCC1	2%	-1	-7	24%	8%
O=C(O)C1C2CCC1C(O)C2 (configuration not stated)	/	-1	32	/	/
N#C/C(=C\c1ccco1)Sc1nc2ccccc2s1	13µM*	11	2	-10%	12%
O=C(COc1ccccc1Cl)NC(=S)Nc1ccccc1N1CCCC1	7.9µM*	-28	?	5.6µM*	2%
COc1ccccc1NC(=O)c1cc(Cl)ccc1NC(=O)c1ccco1	1%	2	24	6%	-6%
Cc1cc(C)cc(-n2c(C)cc(C(=S)N3CCOCC3)c2C)c1	16µM*	-16	-15	3.2µM*	-8%
CCOc1ccc(OCc2ccc(C(=O)N/N=C(\C)c3ccccn3)cc2)cc1	5%	?	?	0.11µM*	?
CCc1ccc(Nc2n[n+](-c3ccccc3)c(-c3ccc(OCc4ccccc4)cc3)s2)cc1	?	6	-1	7.9µM*	/
CCOC(=O)/C=C(\C)Sc1cc(O)c2ccccc2c1O	?	/	?	11µM*	-15%
Cc1ccsc1/C=N/n1c(-c2ccccc2)n[nH]c1=S	-9%	5	0	14%	-3%
Cc1ccc(Nc2nc(-c3c(C)nc4ccccn34)cs2)cc1	?	-17	-16	10µM*	11%
COc1ccc(OC)c(NC(=O)c2nc(S(=O)(=O)Cc3ccccc3)ncc2Cl)c1	?	3	11	5µM*	-23%
Cc1ccc(NC(=S)Nc2ccc(Cl)c(Cl)c2)c(OC(F)F)c1	?	-14	-7	?	11%
O=C(CSc1ccc(-c2ccccn2)nn1)NCc1ccc(Cl)cc1	3%	-70*	?	-24%	-4%
O=C(c1ccccc1)N1N=C(C(F)(F)F)CC1(O)c1ccccc1O (configuration not stated)	13µM*	/	17	8.9µM*	/
N#Cc1ccc(S(=O)(=O)N2CCC(C(=O)Nc3cccc(C(=O)NC4CC4)c3)CC2)cc1	/	8	-1	/	-1%
Cc1nn(C)c(C(=O)NCc2ccc(Cl)cc2)c1Cl	4µM*	-7	1	?	1%
CCc1ccccc1NC(=O)NCc1ccc2c(c1)OCO2	-3%	-4	-6	18%	-5%
O=C1/C(=C/c2ccc([N+](=O)[O-])cc2)CCc2ccccc21	?	/	/	?	11µM*
C/C(=N\NC(=O)c1ccoc1C)c1cccc2ccccc12	-8%	5	-9	13µM*	4%
CCC[C@@H](CN1CCC[C@H]1CN1C(N)=NC[C@H]1C(C)C)N1C[C@@H](Cc2ccccc2)N(CCCC2CCCC2)C1=N	/	-5	-1	/	-9%
